CBX7 AlphaScr – blocks human CBX7 binding to H3K27me3 peptide | O95931 | AlphaScreen His6-CBX7 / biotin-H3K27me3 peptide binding; hits give low values | normalised signal (fraction of DMSO) (no concentration beside the values) | 66,000 tested, 1.1% active | AID 1224903; in the data active = normalised signal below about 0.5
Target sequence (O95931 whole entry, looked up): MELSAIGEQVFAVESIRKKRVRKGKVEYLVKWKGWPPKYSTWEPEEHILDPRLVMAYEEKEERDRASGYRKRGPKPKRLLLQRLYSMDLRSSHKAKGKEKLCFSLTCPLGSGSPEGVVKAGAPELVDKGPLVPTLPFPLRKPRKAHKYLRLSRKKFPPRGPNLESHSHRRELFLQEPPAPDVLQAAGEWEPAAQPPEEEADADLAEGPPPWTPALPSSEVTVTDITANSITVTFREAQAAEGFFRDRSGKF
The depositor's hits bear a star; ! = repeats disagree. The entries come from a sample that favours hits as a whole.

SMILES	CBX7 AlphaScr
COc1ccc(Nc2nc(-c3sc(N)nc3C)cs2)cc1	0.31*
CC1CCN(Cc2cc(Cn3ccnc3)c3cccnc3c2O)CC1	0.0061*
CCOc1ccc2ccccc2c1C(=O)NCCc1cc2ccc(C)c(C)c2[nH]c1=O	1.1
N#Cc1nc(COc2ccc(Cl)cc2)oc1N1CCCCC1	0.76
CC(=O)N1CCc2cc(S(=O)(=O)NC(CC(C)C)C(=O)Nc3ccc(C)c(F)c3)ccc21 (configuration not stated)	1
CCOC(=O)c1cnc2c(C)cc(C)cc2c1Nc1ccc(N(C)C)cc1	0.33*
CC(CCc1ccccc1)NC(=O)c1ccc2c(c1)N(Cc1ccc(F)cc1Cl)C(=O)CS2 (configuration not stated)	1
COc1ccc(NC(=O)CSc2ccc3nnc(-c4ccccc4)n3n2)cc1OC	0.86
COc1ccccc1C(=O)NCCc1c(C)[nH]c2ccc(OCc3ccccc3)cc12	0.44*
CCCNC(=O)c1ccc2c(c1)nc(C)n2-c1cccc(F)c1	1
Fc1ccc(Nc2nc(-c3ccc(Cl)cc3)cs2)cc1	0.82
COc1ccc(-n2cnc3cc(NCc4cccc(OC)c4OC)ccc32)cc1	0.2*
CCN1CCN(c2oc(COc3ccc(Cl)cc3)nc2C#N)CC1	0.72
COc1ccc(N2Cc3cccc(C(=O)NC4CCCCCC4)c3C2=O)cc1	1
COc1ccccc1-c1nnc(NC(=O)c2ccc(S(=O)(=O)N(C)Cc3ccccc3)cc2)o1	0.00085*
CCn1c(=O)c(C(=O)NC(C)c2ccccc2)c(O)c2ccccc21 (configuration not stated)	1.4
CCOC(=O)Cn1c(=O)c(-c2ccccc2NCc2ccccc2)nc2ccccc21	0.98
COc1ccccc1CC(=O)Nc1nc2ccc(S(C)(=O)=O)cc2s1	0.94
COc1ccccc1CNC(=O)C1CCCN(S(=O)(=O)c2ccc(Br)s2)C1 (configuration not stated)	1.1
CC(C)NC(=O)c1ccc2c(c1)N(Cc1ccccc1)C(=O)c1ccccc1S2	1
COc1cc2c(cc1OC)C1C(C(=O)Nc3ccc(Cl)cn3)c3ccccc3C(=O)N1CC2 (configuration not stated)	0.93
CCC(C(=O)N1CC(=O)Nc2ccc(Cl)cc2C1c1ccccc1)c1ccccc1 (configuration not stated)	0.99
CCCCNC(=O)c1c[nH]c2ccc(S(=O)(=O)Nc3ccc(C(C)C)cc3)cc2c1=O	0.89
Cc1ccn2c(Nc3ccc(C(C)C)cc3)c(-c3ccccn3)nc2c1	0.0075*
CCOC(=O)c1cnc2ccc(OCC)cc2c1Nc1ccc(C)c(C)c1	1.2
SMILES	CBX7 AlphaScr
COc1ccc(-c2nc(-c3ccccc3)c(-c3cccs3)[nH]2)cc1	0.82
C=CCc1cc(C)ccc1OCC(O)CN1CCOCC1 (configuration not stated)	0.82
CCN(CC)S(=O)(=O)c1ccc2c(c1)N(CC(=O)NCc1ccc(F)cc1)C(=O)CO2	0.99
COc1ccc(-c2nc(-c3ccccc3)c(-c3ccc(F)cc3)[nH]2)cc1	0.85
O=C1CC(c2cccc(C(F)(F)F)c2)c2cc3c(cc2N1)OCO3 (configuration not stated)	1
CCOc1ccc(-n2c(Cc3cc(=O)[nH]c(=O)[nH]3)nnc2SCC(=O)Nc2ccc(F)cc2)cc1	0.91
Cc1ccc(CNC(=O)c2cnn3c(C)c4c(nc23)CCCC4)cc1	1
COc1ccc(CNc2oc(COc3cccc(C)c3)nc2C#N)cc1	0.67
COc1ccc2nc(NC(=O)c3c(-c4ccccc4Cl)noc3C)sc2c1	1
COc1ccc(C(O)Cn2c(=N)n(CCCN(C)C)c3ccccc32)cc1 (configuration not stated)	0.95
O=C(CN1C(=O)CCSc2ccccc21)NCc1ccccc1	0.99
CCOc1ccc(Nc2nc(-c3c(C)nc4sccn34)cs2)cc1	0.67
Cc1ccnc(NC(=O)c2cc3c(-c4ccccc4F)nn(C)c3s2)c1	0.94
COc1cc(OC)cc(C(=O)Nc2nc(-c3ccccn3)cs2)c1	0*
COc1ccc(-c2cn(-c3ccc(Cl)cc3)c(SCC(=O)Nc3cccc(C)c3)n2)cc1OC	0.53
Cn1c(C(=O)NCC2CCCO2)cc2sc(Cl)cc21 (configuration not stated)	1
O=C(Nc1ncn[nH]1)c1ccccc1O	0.17*
CCCN1CCCc2cc(CN(CCCN3CCOCC3)C(=O)Nc3ccccc3)ccc21	0.8
CCCCN(CC)S(=O)(=O)c1ccc(C(=O)Nc2nc(-c3ccccn3)cs2)cc1	0.48*
COc1cccc(-c2nc(-c3ccsc3)c(-c3ccccc3)[nH]2)c1OC	0.92
CCC1CCCCN1C(=O)C1CC(c2ccc(F)cc2)=NO1 (configuration not stated)	1
Cc1ccc(OCc2nc(C#N)c(N3CCC(Cc4ccccc4)CC3)o2)cc1	0.6
CCCc1ccc(-c2ccc(C(=O)Nc3nnc(SCC)s3)cc2)nc1	1
CCOC(=O)c1sc2nc(Cc3ccccc3)nc(N3CCN(c4ccccc4F)CC3)c2c1C	1.2
Cc1ccc(NC(=O)C2CCN(S(=O)(=O)c3ccc(F)cc3)CC2)c(C)c1	1
COc1cccc(-n2c(-c3ccccc3F)nc3c(cnn3-c3ccc(C)cc3)c2=O)c1	0.6
O=C(O)c1ccc(Oc2ccc3c(c2)C(=O)N(c2ccccn2)C3=O)cc1	1
